The whole screen tested about 320,000 compounds, of which about 2,100 (0.66%) were called active. About 53% were inconclusive and are not listed. Calls come from the whole dose curve; as a rule, active = well fitted inhibition curve with a large enough effect in the signal ratio, with a control signal flat (not every such curve was filed as active); inconclusive = small, poorly fitted or top-dose-only effect, or effect the other way, or a change in a side signal; inactive = flat fitted curve, though single readings scatter; the % refers to the signal ratio. What follows is part of a selection rich in actives, with near analogues and random picks from the rest.

Data on 60 compounds can be found in PubChem BioAssay AID2685 (National Center for Advancing Translational Sciences (NCATS), 2010).
Potency is the fitted concentration of half-maximal effect.

The assay is described as follows: qHTS Assay for Lipid Storage Modulators in Drosophila S3 Cells.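 For cell number change: cells counted by Cell Tracker Red CMTPX staining in the red channel.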 For lipid storage change, negative = inhibition: % is set by controls: 0 for no effect and ±100 for the full control effect. Particulars: BODIPY lipid droplet fluorescence, 18-24 h, cells fed with added oleic acid; cell number change: measured here: cell count max response; series mostly up to 46.1 µM; lipid storage change, negative = inhibition: at the top concentration. In short, it runs like this:
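Laser-scanning cytometry quantifies lipid droplet accumulation (500–530 nm total intensity; droplet/cell object ratio) in oleic acid-fed (400 uM added) Drosophila S3 cells treated with a concentration series. 20 uM Triacsin C defined 100% inhibition.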
Background: In qHTS, concentration-response curves come from the screen itself.
As for `O=C(O)Cc1sc(Nc2cccc3ccccc23)nc1-c1ccc(F)cc1`, the “lipid storage change, negative = inhibition” value is -9.11% (inactive) and the cell number change turned out to be 12.9%. With `O=C(NCC(c1ccccc1Cl)N1CCCC1)C1CCN(C(=O)Nc2ccccc2)CC1` (stereo not given), the Potency is 6.51 µM (active) and the cell number change was -29.1%. Turning to `COc1ccc(/C=N\Nc2ccccc2[N+](=O)[O-])c(C(=O)O)c1OC`, the “lipid storage change, negative = inhibition” value is 12.5% (inactive) and the cell number change is 2.19%. For the compound `O=C(COc1ccc(/C=N/NC(=O)c2ccccc2Br)cc1)Nc1ccccc1`, the Potency is 18.4 µM (active) and the cell number change is -20.5%.

Regarding `CCCNC(=O)c1ccc(N2CCC3(CC2)CC(c2ccccc2)=NO3)c(NC(=O)c2ccco2)c1`, the Potency is 5.17 µM (active) and the cell number change is -21.9%. Regarding `COc1cc2c(cc1OC)CN(C(=S)Nc1ccc(C)cc1C)CC2`, the “lipid storage change, negative = inhibition” value is -12.4% (inactive) and the cell number change is -5.84%. The matching figures for `C=CCNc1nc2c(c(=O)[nH]c(=O)n2C)n1CC(O)COc1ccc2ccccc2c1` (stereo not given): 9.91% (inactive) and -2.59%. The matching figures for `CC(=O)Oc1ccc2nc(-c3cccs3)oc(=O)c2c1`: 13% (inactive) and -22.5%. Taken in the same sequence, the figures for `O=C(NCCNC1CCCCC1)c1ccco1` were 10.1% (inactive) and 17.5%. As for `COc1ccc(CNc2nc3ccccc3n2Cc2ccc(Cl)cc2)cc1OC`, the “lipid storage change, negative = inhibition” value was -0.203% (inactive) and the cell number change came to -0.354%. As for `CCN(C(=O)CCNC(=O)Cn1cnc2ccccc2c1=O)c1ccccc1F`, the result was inactive and the cell number change is -0.794%.

On to `CNC(=S)NNC(=O)c1ccc(=O)n(Cc2ccc(Cl)cc2Cl)c1`, for which the cell number change came out at -1.09% and the lipid storage change, negative = inhibition was 14.6% [at 9.22 µM] (inactive). In the case of `Cc1cc(NC(=O)c2ccc(S(=O)(=O)N(C)CC3CCCO3)cc2)no1` (stereo not given), the compound was called inactive. As to `COc1cccc(NC(=O)Cn2nnc(C(=O)Nc3ccccc3)c2N)c1`, the “lipid storage change, negative = inhibition” value was 6.84% (inactive) and the cell number change was -18.5%. Taken in the same sequence, the figures for `O=C(NNC(=O)c1cccc(S(=O)(=O)N2CCN(c3ccccc3)CC2)c1)c1ccc(Cl)cc1` were 2.76% (inactive) and -1.16%.

Regarding `O=C1Nc2ccc(Cl)cc2C12OCCCO2`, the outcome was inactive and the cell number change is 13.2%. As to `Cc1cc(C)cc(C(=O)/C=C2\NC(=O)CS2)c1`, the “lipid storage change, negative = inhibition” value is -9.56% (inactive).

`CCOc1ccc(NC(=O)CCS(=O)(=O)c2ccc(C)cc2)cc1`: the “lipid storage change, negative = inhibition” value is -5.54% (inactive) and the cell number change was determined as 9.92%. For the compound `CC(=O)c1c(C)[nH]c(C(=O)COC(=O)CN(C)S(=O)(=O)c2ccc(Cl)cc2)c1C`, the Potency is 5.8 µM (active). As for `Cc1ccc(CNC(=O)c2ccc(N3CCC4(CC3)CC(c3cccc(Br)c3)=NO4)c(NC(=O)c3ccco3)c2)cc1`, the “lipid storage change, negative = inhibition” value was -0.741% (inactive) and the cell number change is -15.2%. As to `O=C1ON=C(c2ccccc2)/C1=C/c1cccnc1`, the “lipid storage change, negative = inhibition” value is -24.6% (inactive) and the cell number change was 4.4%.

As to `CCOc1ccc(CC(C(N)=O)C(N)=O)cc1CN(C)C`, the “lipid storage change, negative = inhibition” value was 8.24% (inactive) and the cell number change was -1.24%.

Consider `CCC(C)[C@H](NC(=O)NCCCN1CCOCC1)C(=O)OC` (stereo not given in full), for which the “lipid storage change, negative = inhibition” value was -7.03% (inactive) and the cell number change is 4.55%. Turning to `O=C(c1ccc(NS(=O)(=O)c2cccc([N+](=O)[O-])c2)cc1)N1CCN(C(=O)c2ccco2)CC1`, the Potency was 9.2 µM (active) and the cell number change is 1.34%. Regarding `COCCNC(=O)C(OC(=O)c1cc2oc(C)cc2n1C)C(C)C` (stereo not given), the “lipid storage change, negative = inhibition” value is -24.2% (inactive) and the cell number change turned out to be 9.13%.

For the compound `CC1=N/C(=C/c2ccco2)C(=O)O1`, the “lipid storage change, negative = inhibition” value was 0.0552% (inactive) and the cell number change is -0.878%. Consider `CCOC(=O)N1CCN(C2=C(NS(=O)(=O)c3ccc(NC(C)=O)cc3)C(=O)c3ccccc3C2=O)CC1`, for which the Potency was 18.4 µM (active) and the cell number change was -22.6%. The matching figures for `CC(CC(=O)O)CC1=NS(=O)(=O)c2ccccc2N1` (stereo not given): 13 µM (active) and -6.45%.

Consider `Cc1ccc(/C=N/n2c(-c3ccccc3)n[nH]c2=S)cc1`, for which the “lipid storage change, negative = inhibition” value was 15.2% (inactive) and the cell number change was found to be 7.92%. Turning to `COc1ccc2cc3cc(C(=O)NCCN4CCN(c5ccccc5F)CC4)oc3nc2c1`, the “lipid storage change, negative = inhibition” value was -20.3% (inactive) and the cell number change was -11.8%. As for `Cc1cc(C)nc(/N=C(\N)N2CCCCC2)n1`, the compound was called inactive and the cell number change was found to be -8.98%. Turning to `C=CCNC(=O)/C(C#N)=C\c1cc(Cl)c(O)c(OCC)c1`, the “lipid storage change, negative = inhibition” value is -22% (inactive) and the cell number change stood at 2.03%. With `O=C1/C(=C\c2ccco2)CCC/C1=C\c1ccco1`, the Potency was 20.6 µM (active) and the cell number change was -21.3%.

Take `O=C(CCN1CCCCC1)Nc1cccc(Cl)c1`: the Potency is 25.9 µM (active) and the cell number change is -28.1%. `Cc1ccc(NC(=O)CCNS(=O)(=O)c2cccc3nonc23)cc1`: the “lipid storage change, negative = inhibition” value is 14.5% (inactive) and the cell number change was found to be 12.6%.

Regarding `Cc1cc(C)c(OCCCCCNCCO)c(C)c1`, the Potency was 25.9 µM (active) and the cell number change was -17.5%. For `Cc1ccc(NC(=O)CCC(=O)Nc2ccc(C)cc2)cc1`, the “lipid storage change, negative = inhibition” value is -11.2% (inactive) and the cell number change is -16.8%.

For `COc1ccc(S(=O)(=O)N(C)CC(=O)NCc2ccc3c(c2)OCO3)cc1`, the Potency was 2.06 µM (active) and the cell number change was 16.1%. Regarding `C=CCNC(=S)NNC(=O)C(CCCC)CC(O)COCC(C)C` (stereo not given), the “lipid storage change, negative = inhibition” value was 7.02% (inactive) and the cell number change was 6.35%. `Cn1c(Sc2ccc(C(=O)O)cc2[N+](=O)[O-])nnc1-c1ccccc1`: the “lipid storage change, negative = inhibition” value is 4.13% (inactive) and the cell number change amounted to 9.56%. As to `CCn1c(COc2ccccc2C(N)=O)nc2ccccc21`, the “lipid storage change, negative = inhibition” value is -2.01% (inactive) and the cell number change amounted to -13.5%. Taken in the same sequence, the figures for `O=C1CCCN1CCNC(=S)Nc1ccccc1` were 0.534% (inactive) and -13%. On to `CCN(Cc1ccccc1)C(=O)CS(=O)(=O)c1ccccc1`, for which the “lipid storage change, negative = inhibition” value was -5.16% (inactive) and the cell number change turned out to be 0.704%. For the compound `Cc1ccc2nc(/C(C#N)=C/c3ccccc3C(=O)O)[nH]c2c1`, the compound was classed as inactive. Consider `Cc1cccc(C(=O)NCC(=O)OCc2cc(=O)n3ccsc3n2)c1`, for which the “lipid storage change, negative = inhibition” value was 18.6% (inactive) and the cell number change was determined as -4.9%. Turning to `O=C(NCc1ccco1)C1(c2ccc(Cl)cc2)CCCC1`, the “lipid storage change, negative = inhibition” value is 1.83% (inactive) and the cell number change was 17%. The matching figures for `Cc1ccc2c(c1)[C@@H]1CN(C)CC[C@@H]1N2S(=O)(=O)c1ccc([N+](=O)[O-])cc1`: 3.92% (inactive) and -4.89%. The matching figures for `CC(C)(C)C1CCC2(CC1)SCC(=O)N2c1ccccc1` (stereo not given): 9.11% (inactive) and -2.85%. In the case of `CC(=O)N1N=C(c2ccccc2OC(=O)/C=C/c2ccccc2)CC1c1ccccc1` (stereo not given), the “lipid storage change, negative = inhibition” value is -2.65% (inactive). Consider `COc1ccc(CCNC(=O)C2CC=CCC2C(=O)O)cc1` (stereo not given), for which the “lipid storage change, negative = inhibition” value was 6.12% (inactive) and the cell number change is 23.9%.

As for `Cc1c(OC(C)C(=O)NCC(O)c2ccccc2)ccc2c3c(c(=O)oc12)CCCC3` (stereo not given), the Potency was 29.1 µM (active) and the cell number change amounted to 9.43%. Consider `O=C(CN1C(=O)S/C(=C\c2ccccc2F)C1=O)NC1C=CS(=O)(=O)C1` (stereo not given), for which the call was inactive and the cell number change is -3.44%. On to `Cc1ccc(S(=O)(=O)CC(=O)Nc2nc(C(C)(C)C)cs2)cc1`, for which the result was inactive and the cell number change amounted to 18.4%. Consider `O=C(Nc1ccccn1)c1cc2ccccc2o1`, for which the “lipid storage change, negative = inhibition” value is 2.25% (inactive) and the cell number change is -2.14%. Taken in the same sequence, the figures for `C=CCNC(=S)NNC(=O)C(CC(C)C)CC(C)O` (stereo not given) were -5.62% (inactive) and 1.94%.

Regarding `CCC(=O)Oc1ccc2c(=O)c(-c3ccc4ccccc4n3)c(CC)oc2c1C`, the “lipid storage change, negative = inhibition” value is 6.65% (inactive) and the cell number change is 1.88%. Taken in the same sequence, the figures for `Cc1ncoc1C(=O)NCc1ccccc1Cl` were -6.9% (inactive) and -13.1%. For the compound `COCCNCC(=O)C12CC3CC(CC(C3)C1)C2`, the Potency is 16.4 µM (active) and the cell number change was determined as -15%. Turning to `CCOC(=O)c1csc(NC(=O)C(C)(C)C)n1`, the “lipid storage change, negative = inhibition” value was -3.09% (inactive) and the cell number change came out at -3.51%. Take `Cc1ccc(N2CC(C(=O)NCCS(=O)(=O)N3CCN(c4ccc(F)cc4)CC3)CC2=O)cc1` (stereo not given): the Potency was 2.06 µM (active) and the cell number change was -2.39%.
